Screening results deposited in PubChem by National Center for Advancing Translational Sciences (NCATS).
DT40 TDP1 CPT – growth inhibition of DT40 Tdp1-/-;hTDP1 cells with camptothecin (screen for TDP1 inhibitors). hit rate 12% among 420,000. chicken DT40 Tdp1-/-;hTDP1 cells + 20 nM CPT, ATP luminescence, 48 h. AID 686979. Potency, µM (series often up to 46.2 µM), for the others: at the highest dose activity change, negative = growth inhibition, actives largely listed as inhibitors; also: potency is read from the fitted curve at half-maximal effect; % is scaled to controls: 0 for no effect and ±100 for the full control effect; nearly all actives have a fitted effect of over 55% in size
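Chicken DT40 Tdp1-/- cells complemented with human TDP1, 400 cells/well, exposed to compounds plus 20 nM camptothecin for at least 48 h at 37 C; viability read as ATP content by CellTiter-Glo luminescence.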
HepG2 viability – counter-screen for TGF-b inhibitors: cytotoxicity in HepG2 cells | AID 588856 | Potency, µM (doses to about 46.1 µM), inactives show at the top dose activity change, negative = cytotoxicity, usual class: cytotoxic | HepG2 CAGA-GFP viability, ATP luminescence, 18 h | hit rate 0.76% among 410,000; also: potency is read from the fitted curve at half-maximal effect
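CellTiter-Glo luminescence gave cytotoxicity after 18 hours at 37 degrees C. The cells were HepG2 CAGA-GFP in 1% FBS DMEM, stimulated with 500 pg/mL TGF-beta after compound addition. %Activity was normalised to no-cell wells (complete cell-killing) and DMSO (no toxicity), and curves were fitted and classified.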
TDP1 block – inhibitors of human tyrosyl-DNA phosphodiesterase TDP1. AID 485290. recombinant TDP1, AlphaScreen DNA substrate cleavage. hit rate 0.28% among 350,000. Potency, µM (doses to about 130 µM), inactives show top-dose activity change, negative = inhibition, usual class: inhibitors. Q9NUW8; also: potency is read from the fitted curve at half-maximal effect; % is scaled to controls: 0 for no effect and ±100 for the full control effect; nearly all actives have a fitted effect of over 40% in size
Target sequence (Q9NUW8 whole entry, looked up): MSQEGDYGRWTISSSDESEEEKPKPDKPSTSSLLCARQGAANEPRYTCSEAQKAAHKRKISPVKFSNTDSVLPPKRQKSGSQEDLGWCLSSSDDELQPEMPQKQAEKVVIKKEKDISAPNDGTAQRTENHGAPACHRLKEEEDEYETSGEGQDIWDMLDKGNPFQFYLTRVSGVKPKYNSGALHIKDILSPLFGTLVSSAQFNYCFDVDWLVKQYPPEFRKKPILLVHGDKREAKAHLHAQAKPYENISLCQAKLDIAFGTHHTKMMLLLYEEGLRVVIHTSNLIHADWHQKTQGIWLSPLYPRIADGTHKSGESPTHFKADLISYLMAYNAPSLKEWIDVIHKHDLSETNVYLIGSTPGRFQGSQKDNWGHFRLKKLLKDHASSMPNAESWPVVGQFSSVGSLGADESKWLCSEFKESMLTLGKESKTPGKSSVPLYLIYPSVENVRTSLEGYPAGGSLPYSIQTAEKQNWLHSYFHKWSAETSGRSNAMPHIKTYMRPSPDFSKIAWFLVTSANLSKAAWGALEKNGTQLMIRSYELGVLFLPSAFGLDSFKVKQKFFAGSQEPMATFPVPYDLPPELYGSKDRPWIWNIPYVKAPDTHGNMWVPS
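Here, a 5' biotin and 3' phosphotyrosine-FITC DNA oligonucleotide reports Tdp1 activity: intact substrate bridges AlphaScreen beads, while cleavage leaves a 3' phosphate and drops signal. All incubations at room temperature.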
IL1B secr inh – inhibitors of inflammasome signaling (IL-1 beta secretion); THP-1 LPS/ATP IL-1B secretion, AlphaLISA, 16 h; hits give low values; activity change, % at 57.5 µM; hit rate 4.7% among 360,000; AID 743279; in the data active = activity change below about -50%; inconclusive = mostly about -30% to -49%; also: % is scaled to controls: 0 for no effect and ±100 for the full control effect
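Secreted IL-1B measured by AlphaLISA bead assay after 16 h compound exposure of THP-1 cells; compounds (final up to 57.5 uM) added 1 h before LPS (250 ng/mL) and ATP (1.25 mM) stimulation; lower signal means less secretion.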
TDP1 cell noCPT – qHTS for Inhibitors of human tyrosyl-DNA phosphodiesterase 1 (TDP1): qHTS in cells in absence of CPT. DT40 Tdp1-/- hTDP1 cells, no CPT, ATP luminescence, 48 h. Potency, µM (highest dose often 46.2 µM), for the others: at the highest dose activity change, negative = growth inhibition, hits mostly inhibitors. hit rate 15% among 420,000. AID 686978, 2013; also: potency is read from the fitted curve at half-maximal effect; % is scaled to controls: 0 for no effect and ±100 for the full control effect; nearly all actives have a fitted effect of over 55% in size
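Seeded 400 DT40-hTDP1 cells/well (vehicle DMSO, no 20 nM CPT); pinned compounds; ≥48 hr at 37 °C; CellTiter-Glo luminescence as viability measure.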
TGFb SMAD3 inh – inhibitors of TGF-b signaling; AID 588855; Potency, µM (titrated, usually from 46.1 µM), without a hit: top-dose activity, negative = inhibition, usual class: inhibitors; HepG2 CAGA-GFP TGF-b/SMAD3 reporter, GFP fluorescence, 18 h; TGF-beta stimulated, 500 pg/mL final; hit rate 1.2% among 410,000; also: potency is read from the fitted curve at half-maximal effect; % is scaled to controls: 0 for no effect and ±100 for the full control effect; nearly all actives have a fitted effect of over 65% in size
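Read-out: total well GFP (ex488/em500-530) summed from mean per-cell fluorescence. Cells: HEPG2 CAGA-GFP, 1% FBS DMEM, 18 h at 37 degrees C with 500 pg/mL final TGF-beta. Unstimulated wells served as the full-inhibition control; stimulated DMSO wells = 0%.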
* marks the source's active call; other numbers are inactive results; ? = inconclusive; nt = no result given; [ ] = dose if it differs, or a comment. Shown are actives, neighbours in structure and some others; about 19% of the full set was active somewhere. Unless noted, calls follow the shape of the dose curve; as a rule, active = well fitted curve in the direction sought with a large enough effect; inconclusive = small, poorly fitted or top-dose-only effect, or another doubt; inactive = no such curve, though single readings can be large; an effect the other way counts as inactive or inconclusive.

SMILES	DT40 TDP1 CPT	HepG2 viability	TDP1 block	IL1B secr inh	TDP1 cell noCPT	TGFb SMAD3 inh
O=C(c1cc(-c2ccccc2)nc2ccccc12)N1CCOCC1	3.4%	-2.1%	0.0%	15.0	-7.6%	-23.0%
CC(=O)c1cccc(-c2ccnc3c2CC(C(=O)Nc2ccccc2)O3)c1 (stereo not drawn)	16.4µM*	-13.4%	nt	-4.7	?	8.6%
CCC(=O)N1CCc2cc(S(=O)(=O)NC(C(=O)NCCc3ccccc3)C(C)C)ccc21 (stereo not drawn)	-20.8%	-14.8%	4.7%	nt	?	-0.5%
Cc1cccc(-n2c(SCc3cc(=O)n4ccsc4n3)nc3ccccc3c2=O)c1	?	-1.6%	7.9%	-2.8	14.6µM*	-4.0%
Cc1ccc(NNC(=O)c2c(F)cccc2Cl)cc1C	-5.9%	-2.9%	2.7%	-7.9	2.9%	0.2%
O=S1(=O)CCC(N=Nc2c(O)n(Cc3ccccc3)c3ccccc23)C1 (stereo not drawn)	20.6µM*	-3.8%	nt	-9.2	?	7.3%
COc1ccc(NC(=O)c2ccc(NC(=O)CCS(=O)(=O)c3cccs3)cc2)cc1OC	-25.8%	-3.9%	-0.9%	nt	?	-0.2%
O=C(O)CCCC(=O)Nc1cccc(-c2nc3ccccc3[nH]2)c1	-6.9%	-3.6%	3.1%	0.8	-6.4%	-11.7%
Oc1ccc(Nc2nc3ccccc3n3cnnc23)cc1	?	-25.3%	-1.0%	nt	?	-17.2%
COc1cc(=O)n2c(c1C(=O)N(C)Cc1nonc1C)CCN(CC1CC=CCC1)CC2 (stereo not drawn)	-19.6%	nt	nt	nt	-14.6%	nt
O=c1c2ccccc2nc(-c2ccccc2)n1Cc1ccco1	-16.3%	-13.2%	-5.2%	-1.1	?	0.6%
CC1(C)CCC[C@@]2(C)C1CC[C@@](C)(O)[C@@H]2CC[C@@](C)(O)C1CO1 (stereo partly drawn)	?	nt	-1.2%	nt	-5.3%[9.04 µM]	nt
Cc1ccc(NC(=O)c2c(C)oc3ncn(CC(C)C)c(=O)c23)nc1	13µM*	-13.7%	2.1%	nt	9.2µM*	-22.2%
COCCn1c(=O)c(-c2ccc(OC)cc2)nc2cnc(N3CCOCC3)nc21	2.4%	nt	nt	nt	-3.2%	nt
COc1cc(NC(=O)c2c3c(nc4ccccc24)C(=O)N(C2CCCCC2)C3)cc(OC)c1	-21.3%	1.9%	8.4%	nt	-14.8%	27.0%
O=C1C=CC(c2ccccc2)(c2ccccc2)CC1	?	18.3%	nt	-0.5	?	15.4%
COc1ccc(N(C(=O)/C=C\C(=O)Nc2ccc(Cl)cc2)C(C(=O)NCc2ccco2)c2ccc(C)cc2)cc1 (stereo not drawn)	16.4µM*	-45.1%	10.4%	nt	18.4µM*	12.6µM*
COc1cc(C=O)ccc1OC(=O)N1CCOCC1	-1.4%	-3.2%	nt	6.9	14.6%	0.3%
Cc1ccc(C(=O)C[n+]2cccc3cc(C)ccc32)cc1	11.6µM*	0.0%	2.3%	-7.8	14.6µM*	32.8%
O=C(NC(Cc1cn(Cc2ccccc2)cn1)C(=O)O)OCC1c2ccccc2-c2ccccc21 (stereo not drawn)	14.6µM*	-17.5%	nt	-7.3	13µM*	?
COc1ccc(NC(=O)C(=O)NCCN2CCN(C(=O)c3ccc(C(C)(C)C)cc3)CC2)cc1	16.4µM*	3.3%	nt	18.4	16.4µM*	-13.6%
O=C(NCCCN1CCN(c2ccc(F)cc2)CC1)Nc1ccccc1Cl	20.6µM*	-37.9%	2.5%	nt	?	-27.5%
COc1cc(OC)c(C2CC(=O)Nc3ccc4ccccc4c32)cc1OC (stereo not drawn)	-23.3%	-21.1%	12.5%	nt	?	?
O=c1cc(-c2cccc(F)c2)[nH]c2ccccc12	1.03µM*	7.4%	7.1%[234 µM]	51.1	0.581µM*	?
CN(C)c1ncc2nc(-c3ccccc3)c(=O)n(C3CC3)c2n1	4.6%	nt	nt	nt	?	nt
SMILES	DT40 TDP1 CPT	HepG2 viability	TDP1 block	IL1B secr inh	TDP1 cell noCPT	TGFb SMAD3 inh
COc1cc2c(cc1NC(=O)COC(=O)[C@@H](NC(=O)c1ccccc1)C(C)C)oc1ccccc12	?	-8.5%	7.9%	9.6	?	9.5%
Cc1ccc(Nc2nc(Nc3ccc(Cl)cc3)nc(N3CCOCC3)n2)cc1	11.2µM*	-27.6%	-2.0%	nt	17.8µM*	5.6%
COc1ccc2oc(=O)c(-c3nc4ccc(C)cc4[nH]3)cc2c1	1.03µM*	0.5%	7.4%	nt	1.46µM*	95.4%
CCN(c1cccc(C)c1)S(=O)(=O)c1cnc[nH]1	-6.5%	5.6%	2.3%	5.1	-11.8%	2.6%
CC1(C)Cc2c(sc(NC(=O)Cc3ccccc3)c2C#N)C(C)(C)N1	?	-1.8%	nt	-4.0	?	-0.5%
CCOC(=O)N1CCN(C(=O)C[C@@H]2C[C@@]3(C(=O)OC)CC(C)(C)CC=C3N(CCc3ccc(OC)c(OC)c3)C2=O)CC1	?	nt	nt	?	16.4µM*	nt
CCOc1ccc(CCNC(=O)Cn2ncc3c([nH]c4ccccc43)c2=O)cc1OCC	-5.1%	-7.3%	5.0%	nt	7.2%	5.8%
Cc1ccc(C)c(NC(=O)c2cc(S(=O)(=O)N3CCN(c4cccc(Cl)c4)CC3)ccc2F)c1	?	9.2%	7.8%	nt	?	-16.4%
Cn1c(/C(C#N)=C(\O)c2ccc([N+](=O)[O-])cc2)nc2ccccc21	?	-4.4%	-2.7%	5.3	18.4µM*	12.5%
CCc1ccc(-c2[nH]c3c(c2-c2sc(C)c(C(=O)OC)c2O)c(=O)[nH]c(=O)n3C)cc1	7.31µM*	1.8%	-0.5%	nt	5.8µM*	18.2%
CCOc1ccccc1C(=O)NC1CC2CCCC(C1)N2C1CC1 (stereo not drawn)	-26.1%	-1.7%	-1.0%	22.2	-24.1%	-6.5%
O=C(NCC1Cc2cccc(-c3ncccn3)c2O1)c1cccc(-c2ccccc2F)c1 (stereo not drawn)	-10.1%[9.04 µM]	nt	nt	nt	?	nt
O=C(O)C1CCCN1C(=O)C1CCN(S(=O)(=O)c2cccc(C(F)(F)F)c2)CC1 (stereo not drawn)	-2.0%	37.6%	0.7%	18.3	-4.9%	7.7%
CC(C)c1ccc(N=C2N=C(N)c3ccccc32)cc1	?	-52.6%	0.0%	-96.0*	?	?
COc1ccc(-c2[nH]ncc2/C=N\NC(=O)c2cccs2)cc1OC	-0.5%	1.7%	4.7%	11.1	0.2%	0.9%
